This excerpt belongs to a sample that is enriched for hits.
Vaccinia Venus: vaccinia inhibition (Venus reporter); Vaccinia virus Venus reporter expression, fluorescence; Potency, µM (series often up to 36.5 µM), inactives show at the top dose activity change, negative = inhibition, actives largely listed as inhibitors; 330,000 compounds, 0.46% hits; AID 720580; calls by dose curve; tested in A549 cells; note: potency is the fitted concentration of half-maximal effect; % is set by controls: 0 for no effect and ±100 for the full control effect; nearly all actives have a fitted effect of over 30% in size
LASV entry inh: blocks Lassa virus binding to or entry into cells. Lassa virus pseudotype entry inhibition, cell reporter. Potency, µM (doses to about 37.9 µM), without a hit: at the top dose activity change, negative = inhibition, hits mostly inhibitors. 300,000 compounds, 1.2% hits. AID 540256; calls by dose curve; tested in HEK293 cells; note: potency is the fitted concentration of half-maximal effect; % is set by controls: 0 for no effect and ±100 for the full control effect; nearly all actives have a fitted effect of over 50% in size
Shiga inhibitor: Shiga toxin inhibition; Vero cells, Shiga toxin protein synthesis inhibition reporter; inhibition, % at 38.7 µM; 290,000 compounds, 9.2% hits; AID 2315; in the data active = inhibition mostly above about 28%, no sharp cut-off; inactive = mostly below about 43%; note: 0% is about no effect
Marburg entry inh: Marburg virus entry inhibition | Marburg virus pseudotyped entry inhibition, cell reporter | Potency, µM (titrated, usually from 37.8 µM), for inactives: at the top dose activity change, negative = inhibition, usual class: inhibitors | 300,000 compounds, 1.8% hits | AID 540276; calls by dose curve; tested in HEK293 cells; note: potency is the fitted concentration of half-maximal effect; % is set by controls: 0 for no effect and ±100 for the full control effect
Cycloheximide cs: affects cycloheximide protein synthesis inhibition readout, counter-screen | cell reporter, cycloheximide protein synthesis inhibition counterscreen | max response, % | 300,000 compounds, 12% hits | AID 2314; in the data active = max response mostly above about 13%, no sharp cut-off; inactive = mostly below about 14%; note: read at 38.3 µM for the half of the compounds with a filed dose; 0% is about no effect
VACV mCherry inh: inhibitors of vaccinia virus infection (mCherry reporter signal); Vaccinia virus mCherry reporter infection, fluorescence; Potency, µM (series often up to 36.5 µM), without a hit: at the top dose activity change, negative = inhibition, actives largely listed as inhibitors; 310,000 compounds, 0.63% hits; AID 720579; calls by dose curve; tested in A549 cells; note: potency is the fitted concentration of half-maximal effect; % is set by controls: 0 for no effect and ±100 for the full control effect; nearly all actives have a fitted effect of over 35% in size
The depositor's hits bear a star; i = inactive; ? = inconclusive; . = no result given; + = active, no number; [ ] = remark or other dose.

SMILES	Vaccinia Venus	LASV entry inh	Shiga inhibitor	Marburg entry inh	Cycloheximide cs	VACV mCherry inh
Cc1cccc(C(=O)Nc2ccc3c(c2)ncn3C)c1	-11.8%	?	68.7*	?	51.2*	-21.9%
C=COCCNC(=O)Nc1ccc(Cl)c(Cl)c1	-14.7%	13.4%	54.1*	8.4%	30.7*	-13.7%
CC(C)C(=O)Nc1cccc(-c2csc(-c3ccccc3)n2)c1	?	-22.7%	33.5*	?	32.3*	-22.7%
CCOC(=O)c1ccc(N2C(=O)c3n[nH]c(-c4ccco4)c3C2c2ccc(OCC)cc2)cc1 (stereo unspecified)	-9.3%[7.34 µM]	?	.	11.2µM*	.	-8.3%[7.34 µM]
C/C(Cl)=C\Cn1c(NCCc2ccccc2)nc2c1c(=O)n(C)c(=O)n2C	-27.1%	4.61µM*	-5.4	3.66µM*	-6.0	?
CCOC(=O)c1cc(-c2ccccc2)sc1NC(=O)C(C)Sc1nnnn1C (stereo unspecified)	-21.7%	-14.2%	-5.3	?	-2.7	-26.3%
CCOc1ccccc1/C=C/C(=O)c1ccc(Cl)cc1	-6.4%	-6.5%	23.0	?	14.5*	-11.4%
CCOC(=O)c1c(S(=O)(=O)NCC(=O)Nc2cc(C)ccc2C)c(C)n(C)c1C	-20.1%	-1.7%[46.1 µM]	13.8	12.4%[46.1 µM]	-3.2	-7.0%
CCc1nc2ccc(C(=O)NCCc3ccc(OC)c(OC)c3)cc2nc1CC	-16.7%	-21.6%[46.1 µM]	3.1	.	-5.8	-9.6%
CCOCCOC(=O)c1ccc(NC(=O)C2COc3ccccc3O2)cc1 (stereo unspecified)	.	.	37.9	.	22.4*	.
Cc1csc(=NC(=O)c2ccccc2)n1Cc1ccco1	4.8%	6.0%	27.5	-6.3%	11.0	-14.3%
CC(C)Oc1cccc(C(=O)Nc2ccc(N3CCN(C)CC3)cc2)c1	.	.	.	.	25.8*	.
CC(/C=C/c1ccccc1)=N\NC(=O)c1cc(C)[nH]n1	.	0.6%	32.7	27.7%	36.1*	.
COC(=O)c1c(-c2ccccc2)csc1NC1=NS(=O)(=O)c2ccccc21	-5.5%	?	+	?	62.4*	-5.1%
CCS(=O)(=O)N1CCC2(CC1)OCCN2S(=O)(=O)c1ccc(OC)cc1	-4.6%	-6.9%	.	16.5%	.	-8.4%
Cc1c(Cl)cccc1NS(=O)(=O)c1cccc2nsnc12	-6.7%	-11.8%	7.3	5.7%	-4.5	-7.0%
Cc1ccc2c(CC(=O)Nc3cccc(C(F)(F)F)c3)coc2c1	-8.1%	-27.6%[46.1 µM]	.	13.3%[46.1 µM]	.	-6.1%
Cc1ccc(CNC(=O)Cn2ccn(-c3cccc(Cl)c3)c(=O)c2=O)cc1	-6.4%	3.4%[46.1 µM]	.	.	.	-8.9%
CN1/C(=C\C(=O)CSc2nnc(N)s2)C(C)(C)c2ccccc21	-11.9%	?	10.6	?	0.9	-10.0%
Cc1cccc(NC(=O)c2cc3c(s2)-c2c(C)cccc2OC3)n1	.	.	16.1	.	10.5*	.
Cc1cc(C(=O)NC2=NCCS2)cs1	.	?	66.2*	-28.9%	40.6*	.
COc1ccc(OCC(=O)Nc2ccc(NC(=O)c3ccco3)cc2)cc1	-8.2%	-1.9%	78.1*	?	24.3*	.
CN(CCC#N)c1ccc(C=C(C#N)c2ccc(Br)cc2)cc1	-25.8%	.	.	.	.	-11.1%
C=C1C(=O)[C@]23C[C@H]1CCC2[C@@]1(C)C(C[C@@H]3O)[C@](C)(C(=O)OC)CC[C@@H]1O (stereo partly specified)	?	.	.	.	.	8.91µM*
COC1CCCCC1C1CCN(C(=O)c2ccco2)CC1 (stereo unspecified)	.	.	.	-3.8%[14.2 µM]	.	.
SMILES	Vaccinia Venus	LASV entry inh	Shiga inhibitor	Marburg entry inh	Cycloheximide cs	VACV mCherry inh
Cc1c(CC(=O)NCC(=O)O)c(=O)oc2cc3c(cc12)CCC(C)(C)O3	.	.	5.7	.	1.1	.
Cc1ccc(CC(=O)NCc2nc(-c3ccccc3)no2)cc1	-7.6%	-3.8%[46.1 µM]	.	1.2%[46.1 µM]	.	-8.4%
CN(C)CCN(C(=O)c1ccc(Br)s1)c1nc2cc3c(cc2s1)OCCO3	8.4%	16.2%[46.1 µM]	67.6*	-2.6%[46.1 µM]	44.0*	-19.6%
Cn1nc(C(=O)OCC(=O)c2ccc[nH]2)c2ccccc2c1=O	-5.7%	-13.3%	-11.2	5.6%[46.1 µM]	-1.2	-11.0%
CC(C)c1ccc(NCCC(=O)c2ccc(Br)cc2)cc1	-8.7%	7.8%	-8.3	?	-4.3	-10.6%
Cc1ccc(N2C(=O)NC(=O)/C(=C\c3cc(C)n(-c4sc5c(c4C#N)CCCC5)c3C)C2=O)cc1	-15.2%	?	-4.7	2.51µM*	-6.9	-14.6%
NC(=O)C1CCN(CC(=O)Nc2ccc3c(c2)OCCO3)CC1	-15.2%	-3.9%	.	11.0%	.	-13.7%
Nc1nonc1C(=O)N/N=C/c1cccc([N+](=O)[O-])c1	-1.7%	?	+	6.2%	27.4*	-13.9%
O=C(Nc1ccc(-c2noc(CCc3ccccc3)n2)cc1)c1ccco1	-20.2%	?	84.9*	?	57.6*	?
CN(CC(=O)Nc1ccc(N2CCOCC2)cc1)C(=O)c1ccc(O)c(Cl)c1	-10.8%	-12.2%	21.7	?	-1.5	-1.5%
Cc1ccc(C2CC(c3ccco3)n3ncnc3N2)cc1 (stereo unspecified)	-3.2%	.	-18.6	.	-2.0	-11.1%
CCCn1c(C(C)NS(=O)(=O)c2ccccc2)n[nH]c1=S (stereo unspecified)	.	.	-3.8	.	1.5	.
